For assay [1], the target named is T1, Ephrin type-B receptor 2 (Homo sapiens) (UniProt P29323).
T1 sequence (whole entry): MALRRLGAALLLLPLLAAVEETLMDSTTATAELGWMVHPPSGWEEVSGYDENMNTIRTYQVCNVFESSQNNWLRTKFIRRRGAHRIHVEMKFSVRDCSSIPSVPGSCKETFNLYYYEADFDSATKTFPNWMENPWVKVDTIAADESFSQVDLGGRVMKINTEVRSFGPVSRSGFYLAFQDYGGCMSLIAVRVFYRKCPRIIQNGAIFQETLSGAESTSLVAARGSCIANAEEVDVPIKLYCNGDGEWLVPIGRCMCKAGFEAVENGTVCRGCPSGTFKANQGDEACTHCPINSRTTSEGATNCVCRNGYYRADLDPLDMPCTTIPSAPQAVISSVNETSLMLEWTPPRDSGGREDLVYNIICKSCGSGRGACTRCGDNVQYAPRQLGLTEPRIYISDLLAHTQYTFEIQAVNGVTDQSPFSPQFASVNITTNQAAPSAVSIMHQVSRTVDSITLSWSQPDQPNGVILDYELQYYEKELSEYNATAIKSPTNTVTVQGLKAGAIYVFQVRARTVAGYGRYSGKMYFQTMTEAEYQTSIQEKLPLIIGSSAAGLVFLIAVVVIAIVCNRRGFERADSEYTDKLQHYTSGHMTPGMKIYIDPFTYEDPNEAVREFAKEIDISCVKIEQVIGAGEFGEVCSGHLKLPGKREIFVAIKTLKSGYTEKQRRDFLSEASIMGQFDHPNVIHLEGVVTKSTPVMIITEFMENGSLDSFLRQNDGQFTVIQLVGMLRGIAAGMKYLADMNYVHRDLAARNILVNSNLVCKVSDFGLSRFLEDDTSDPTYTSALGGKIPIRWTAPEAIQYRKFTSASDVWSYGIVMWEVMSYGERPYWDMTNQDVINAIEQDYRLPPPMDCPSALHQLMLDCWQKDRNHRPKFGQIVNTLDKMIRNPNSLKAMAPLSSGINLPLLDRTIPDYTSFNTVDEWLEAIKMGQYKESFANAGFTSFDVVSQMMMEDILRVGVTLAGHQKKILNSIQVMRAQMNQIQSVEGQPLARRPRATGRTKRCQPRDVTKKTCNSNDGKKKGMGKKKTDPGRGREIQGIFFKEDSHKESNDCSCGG
Conditions: at 1 µM.

Assay [2] concerns the target T2, Ephrin type-B receptor 3 (Homo sapiens) (UniProt P54753).
T2 sequence (whole entry): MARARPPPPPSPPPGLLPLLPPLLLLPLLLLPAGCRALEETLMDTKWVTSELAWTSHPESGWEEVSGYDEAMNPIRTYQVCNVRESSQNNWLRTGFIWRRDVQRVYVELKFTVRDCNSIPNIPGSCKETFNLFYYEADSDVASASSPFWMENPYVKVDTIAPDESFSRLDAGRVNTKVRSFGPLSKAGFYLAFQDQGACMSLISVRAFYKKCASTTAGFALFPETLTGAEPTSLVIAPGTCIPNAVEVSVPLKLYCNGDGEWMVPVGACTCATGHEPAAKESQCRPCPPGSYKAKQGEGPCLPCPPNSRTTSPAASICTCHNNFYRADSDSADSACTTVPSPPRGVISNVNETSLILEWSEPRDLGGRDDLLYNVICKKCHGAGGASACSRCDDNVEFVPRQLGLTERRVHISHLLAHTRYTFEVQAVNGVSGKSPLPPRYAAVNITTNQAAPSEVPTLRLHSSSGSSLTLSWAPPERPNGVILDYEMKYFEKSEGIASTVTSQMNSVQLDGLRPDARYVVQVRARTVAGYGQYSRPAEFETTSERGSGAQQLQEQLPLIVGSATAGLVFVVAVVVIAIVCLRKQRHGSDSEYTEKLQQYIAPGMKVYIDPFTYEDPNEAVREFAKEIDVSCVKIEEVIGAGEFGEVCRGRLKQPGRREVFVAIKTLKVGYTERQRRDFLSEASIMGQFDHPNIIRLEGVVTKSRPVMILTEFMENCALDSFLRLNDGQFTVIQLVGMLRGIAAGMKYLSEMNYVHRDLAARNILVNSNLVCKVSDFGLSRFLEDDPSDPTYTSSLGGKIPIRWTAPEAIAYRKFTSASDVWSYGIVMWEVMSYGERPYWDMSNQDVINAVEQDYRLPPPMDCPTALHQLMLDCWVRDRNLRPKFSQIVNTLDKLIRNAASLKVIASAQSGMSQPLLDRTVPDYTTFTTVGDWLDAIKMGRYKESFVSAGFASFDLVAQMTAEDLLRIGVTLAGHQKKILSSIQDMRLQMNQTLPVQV
Conditions: at 0.1 µM.

Assay [3] has as its target T2, Ephrin type-B receptor 3 (Homo sapiens). Conditions: at 1 µM.
In assay [4] the target is T3, Ephrin type-B receptor 4 (Homo sapiens) (UniProt P54760).
T3 sequence (whole entry): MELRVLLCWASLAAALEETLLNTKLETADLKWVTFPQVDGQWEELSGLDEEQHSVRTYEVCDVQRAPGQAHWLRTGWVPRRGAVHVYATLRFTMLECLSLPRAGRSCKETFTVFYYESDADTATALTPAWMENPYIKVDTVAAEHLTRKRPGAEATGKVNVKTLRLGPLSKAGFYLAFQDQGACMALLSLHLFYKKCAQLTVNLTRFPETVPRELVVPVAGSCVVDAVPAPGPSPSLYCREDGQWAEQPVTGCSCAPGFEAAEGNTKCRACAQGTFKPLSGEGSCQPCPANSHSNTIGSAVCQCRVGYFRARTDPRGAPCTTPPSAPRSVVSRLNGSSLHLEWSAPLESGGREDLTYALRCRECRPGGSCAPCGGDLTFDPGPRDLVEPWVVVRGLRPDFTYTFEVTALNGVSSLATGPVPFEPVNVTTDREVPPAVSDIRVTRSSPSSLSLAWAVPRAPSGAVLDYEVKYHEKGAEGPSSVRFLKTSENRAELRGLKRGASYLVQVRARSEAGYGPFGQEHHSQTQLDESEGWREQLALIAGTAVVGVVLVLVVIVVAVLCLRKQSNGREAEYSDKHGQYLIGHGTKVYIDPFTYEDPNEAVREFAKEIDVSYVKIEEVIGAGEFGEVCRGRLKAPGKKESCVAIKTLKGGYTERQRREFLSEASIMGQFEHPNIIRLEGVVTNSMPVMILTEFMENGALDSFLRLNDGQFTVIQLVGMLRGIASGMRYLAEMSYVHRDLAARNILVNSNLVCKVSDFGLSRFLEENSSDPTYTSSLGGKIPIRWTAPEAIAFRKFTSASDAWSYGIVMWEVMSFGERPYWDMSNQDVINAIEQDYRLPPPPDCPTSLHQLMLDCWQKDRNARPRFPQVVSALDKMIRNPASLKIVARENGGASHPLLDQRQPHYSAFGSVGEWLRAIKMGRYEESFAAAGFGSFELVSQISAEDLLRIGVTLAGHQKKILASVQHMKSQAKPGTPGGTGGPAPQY
Conditions: at 0.1 µM.

Assay [5] has as its target T3, Ephrin type-B receptor 4 (Homo sapiens). Conditions: at 1 µM.
Assay [6] addresses Receptor tyrosine-protein kinase erbB-2 (Homo sapiens) (UniProt P04626). Conditions: at 0.1 µM.
The target is the same in assay [7]. Conditions: at 1 µM.
Assay [8] deals with Receptor tyrosine-protein kinase erbB-4 (Homo sapiens) (UniProt Q15303). Conditions: at 0.1 µM.
The target is the same in assay [9]. Conditions: at 1 µM.
Assay [10] concerns the target Tyrosine-protein kinase Fer (Homo sapiens) (UniProt P16591). Conditions: at 0.1 µM.
Assay [11] has the same target. Conditions: at 1 µM.
Assay [12] has as its target Tyrosine-protein kinase Fes/Fps (Homo sapiens) (UniProt P07332). Conditions: at 0.1 µM.
Assay [13] has the same target. Conditions: at 1 µM.
Assay [14] concerns the target Fibroblast growth factor receptor 1 (Homo sapiens) (UniProt P11362). Conditions: at 0.1 µM.
The target is the same in assay [15]. Conditions: at 1 µM.
Assay [16] deals with Fibroblast growth factor receptor 2 (Homo sapiens) (UniProt P21802). Conditions: at 0.1 µM.
Fibroblast growth factor receptor 2 (Homo sapiens), sequence (P21802 22-821 limits assumed): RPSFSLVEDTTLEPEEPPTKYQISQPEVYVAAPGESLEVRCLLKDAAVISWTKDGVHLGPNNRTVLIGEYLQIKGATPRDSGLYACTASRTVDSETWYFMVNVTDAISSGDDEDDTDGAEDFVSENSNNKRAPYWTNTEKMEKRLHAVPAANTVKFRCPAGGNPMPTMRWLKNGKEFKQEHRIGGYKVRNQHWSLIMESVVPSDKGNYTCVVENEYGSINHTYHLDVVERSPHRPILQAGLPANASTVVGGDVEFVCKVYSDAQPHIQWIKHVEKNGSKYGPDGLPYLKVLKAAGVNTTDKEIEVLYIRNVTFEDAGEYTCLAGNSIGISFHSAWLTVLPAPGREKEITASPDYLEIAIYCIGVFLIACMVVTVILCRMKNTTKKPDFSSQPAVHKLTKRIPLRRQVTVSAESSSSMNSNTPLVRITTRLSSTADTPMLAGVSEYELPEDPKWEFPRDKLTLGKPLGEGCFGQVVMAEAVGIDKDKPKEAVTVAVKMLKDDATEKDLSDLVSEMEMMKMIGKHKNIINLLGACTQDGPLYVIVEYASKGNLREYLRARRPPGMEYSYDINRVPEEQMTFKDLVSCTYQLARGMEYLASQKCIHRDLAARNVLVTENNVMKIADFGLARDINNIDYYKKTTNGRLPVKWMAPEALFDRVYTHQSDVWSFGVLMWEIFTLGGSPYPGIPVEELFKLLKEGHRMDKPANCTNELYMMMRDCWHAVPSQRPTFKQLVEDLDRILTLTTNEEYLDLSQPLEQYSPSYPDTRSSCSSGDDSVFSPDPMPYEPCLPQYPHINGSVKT
The target is the same in assay [17]. Conditions: at 1 µM.
For assay [18], the target named is Fibroblast growth factor receptor 3 (Homo sapiens) (UniProt P22607). Conditions: at 0.1 µM.
Fibroblast growth factor receptor 3 (Homo sapiens), sequence (P22607 23-806 limits assumed): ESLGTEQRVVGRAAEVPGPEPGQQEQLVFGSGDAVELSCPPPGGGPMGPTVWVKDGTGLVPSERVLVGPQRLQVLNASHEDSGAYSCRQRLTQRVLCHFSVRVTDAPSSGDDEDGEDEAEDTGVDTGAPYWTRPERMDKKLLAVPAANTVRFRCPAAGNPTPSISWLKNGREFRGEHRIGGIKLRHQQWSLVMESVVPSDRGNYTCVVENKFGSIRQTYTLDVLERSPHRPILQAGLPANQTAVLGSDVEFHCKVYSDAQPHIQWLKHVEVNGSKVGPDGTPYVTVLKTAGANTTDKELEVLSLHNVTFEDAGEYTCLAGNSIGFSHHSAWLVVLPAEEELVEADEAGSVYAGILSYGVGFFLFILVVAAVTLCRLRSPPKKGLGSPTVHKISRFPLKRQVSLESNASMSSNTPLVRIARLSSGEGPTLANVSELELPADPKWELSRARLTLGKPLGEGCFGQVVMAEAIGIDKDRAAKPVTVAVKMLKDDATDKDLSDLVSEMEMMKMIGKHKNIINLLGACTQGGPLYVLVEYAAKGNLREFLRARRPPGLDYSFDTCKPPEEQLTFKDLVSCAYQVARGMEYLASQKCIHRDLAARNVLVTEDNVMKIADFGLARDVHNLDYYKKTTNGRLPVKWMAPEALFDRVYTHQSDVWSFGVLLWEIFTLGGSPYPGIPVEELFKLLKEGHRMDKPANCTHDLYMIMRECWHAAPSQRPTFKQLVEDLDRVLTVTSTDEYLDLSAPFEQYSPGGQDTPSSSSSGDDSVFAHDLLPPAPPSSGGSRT
For assay [19] the target is unchanged. Conditions: at 1 µM.
Assay [20] addresses Fibroblast growth factor receptor 4 (Homo sapiens) (UniProt P22455). Conditions: at 0.1 µM.

Fibroblast growth factor receptor 4 (Homo sapiens), sequence (P22455 22-802 limits assumed): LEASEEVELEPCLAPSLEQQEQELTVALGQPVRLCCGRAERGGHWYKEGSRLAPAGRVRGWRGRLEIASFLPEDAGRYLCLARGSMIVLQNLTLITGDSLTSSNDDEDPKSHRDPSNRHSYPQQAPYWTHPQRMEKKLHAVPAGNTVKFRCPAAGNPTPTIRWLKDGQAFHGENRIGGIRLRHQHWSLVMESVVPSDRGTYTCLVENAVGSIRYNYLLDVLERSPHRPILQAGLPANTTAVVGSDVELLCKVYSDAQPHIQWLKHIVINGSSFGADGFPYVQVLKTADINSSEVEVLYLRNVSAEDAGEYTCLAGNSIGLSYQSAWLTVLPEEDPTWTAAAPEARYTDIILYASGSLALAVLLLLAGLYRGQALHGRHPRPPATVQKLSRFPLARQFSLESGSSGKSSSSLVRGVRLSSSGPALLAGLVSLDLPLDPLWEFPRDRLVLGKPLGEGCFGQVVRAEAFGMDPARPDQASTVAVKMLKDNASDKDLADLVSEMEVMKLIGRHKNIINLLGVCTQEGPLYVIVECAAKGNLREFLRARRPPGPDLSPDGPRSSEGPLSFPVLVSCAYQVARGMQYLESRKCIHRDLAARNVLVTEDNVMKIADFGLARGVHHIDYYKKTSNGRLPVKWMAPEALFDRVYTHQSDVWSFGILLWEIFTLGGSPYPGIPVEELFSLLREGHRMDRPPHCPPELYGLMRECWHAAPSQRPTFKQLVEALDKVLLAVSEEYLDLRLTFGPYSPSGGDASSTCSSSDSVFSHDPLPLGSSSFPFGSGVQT
Receptor tyrosine-protein kinase erbB-2 (Homo sapiens), sequence (P04626 whole entry): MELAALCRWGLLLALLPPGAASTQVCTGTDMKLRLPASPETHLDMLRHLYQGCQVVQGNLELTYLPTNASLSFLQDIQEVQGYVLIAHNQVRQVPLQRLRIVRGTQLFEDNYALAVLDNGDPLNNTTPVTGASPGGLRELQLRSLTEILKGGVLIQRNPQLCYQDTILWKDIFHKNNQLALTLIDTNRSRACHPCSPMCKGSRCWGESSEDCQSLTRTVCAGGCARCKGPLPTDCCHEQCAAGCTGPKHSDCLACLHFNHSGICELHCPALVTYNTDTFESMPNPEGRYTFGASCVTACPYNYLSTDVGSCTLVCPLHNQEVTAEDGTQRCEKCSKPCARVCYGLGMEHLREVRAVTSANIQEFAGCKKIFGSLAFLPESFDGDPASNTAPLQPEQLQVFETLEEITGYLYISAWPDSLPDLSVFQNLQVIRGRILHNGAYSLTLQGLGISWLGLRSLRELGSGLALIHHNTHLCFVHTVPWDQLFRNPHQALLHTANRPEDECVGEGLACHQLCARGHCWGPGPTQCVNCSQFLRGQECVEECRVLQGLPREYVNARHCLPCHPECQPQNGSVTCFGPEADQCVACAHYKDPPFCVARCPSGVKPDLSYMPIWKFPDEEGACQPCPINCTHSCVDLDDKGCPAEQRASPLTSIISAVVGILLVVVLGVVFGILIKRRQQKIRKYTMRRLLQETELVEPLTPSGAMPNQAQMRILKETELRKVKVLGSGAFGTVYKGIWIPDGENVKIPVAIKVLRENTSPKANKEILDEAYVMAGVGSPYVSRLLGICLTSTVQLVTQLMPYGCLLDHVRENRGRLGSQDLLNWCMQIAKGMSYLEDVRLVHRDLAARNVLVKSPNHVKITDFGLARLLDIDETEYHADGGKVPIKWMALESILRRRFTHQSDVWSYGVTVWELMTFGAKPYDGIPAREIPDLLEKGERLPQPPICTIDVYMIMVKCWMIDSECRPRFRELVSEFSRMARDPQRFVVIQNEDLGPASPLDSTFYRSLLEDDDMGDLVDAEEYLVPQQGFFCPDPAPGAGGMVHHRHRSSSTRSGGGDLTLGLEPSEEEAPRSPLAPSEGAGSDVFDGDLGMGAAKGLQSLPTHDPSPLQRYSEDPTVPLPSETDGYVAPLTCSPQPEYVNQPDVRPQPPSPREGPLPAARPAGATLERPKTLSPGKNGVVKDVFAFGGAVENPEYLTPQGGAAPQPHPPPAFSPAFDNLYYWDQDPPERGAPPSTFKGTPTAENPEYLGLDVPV
Tyrosine-protein kinase Fer (Homo sapiens), sequence (P16591 whole entry, looked up): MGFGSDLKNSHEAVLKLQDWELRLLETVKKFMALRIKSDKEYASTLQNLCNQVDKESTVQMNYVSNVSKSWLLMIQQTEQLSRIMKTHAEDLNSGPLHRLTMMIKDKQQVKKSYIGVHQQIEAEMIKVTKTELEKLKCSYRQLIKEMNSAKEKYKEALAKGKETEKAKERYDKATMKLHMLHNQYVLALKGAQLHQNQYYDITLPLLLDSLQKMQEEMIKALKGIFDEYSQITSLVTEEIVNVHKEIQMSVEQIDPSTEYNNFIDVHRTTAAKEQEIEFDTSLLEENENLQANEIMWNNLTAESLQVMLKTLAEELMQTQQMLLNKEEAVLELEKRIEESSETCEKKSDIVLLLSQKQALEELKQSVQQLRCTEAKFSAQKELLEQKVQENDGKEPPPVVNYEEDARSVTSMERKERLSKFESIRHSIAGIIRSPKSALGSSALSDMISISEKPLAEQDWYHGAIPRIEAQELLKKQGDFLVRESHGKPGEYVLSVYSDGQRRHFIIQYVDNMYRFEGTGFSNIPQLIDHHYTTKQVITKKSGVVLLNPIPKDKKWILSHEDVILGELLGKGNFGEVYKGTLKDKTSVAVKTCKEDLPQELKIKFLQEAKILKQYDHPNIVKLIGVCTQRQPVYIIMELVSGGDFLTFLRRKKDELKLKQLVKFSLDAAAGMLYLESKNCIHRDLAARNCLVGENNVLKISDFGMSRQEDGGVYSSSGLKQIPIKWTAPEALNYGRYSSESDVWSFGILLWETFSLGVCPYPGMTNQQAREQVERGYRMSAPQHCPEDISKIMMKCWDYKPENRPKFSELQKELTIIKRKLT

`NCc1ccc(-n2c(-c3nonc3N)nc3cnccc32)cc1`: the inhibition (in general, the relative decrease from the control value, in per cent) was 8.48% in assay [1]; 7.61% in assay [2]; 3.86% in assay [3]; 2.23% in assay [4]; 1.42% in [5]; 2.39% in assay [6]. Moreover, the inhibition in assay [7] worked out at 2.56%; in [8] it was 16.3%; in [9], 18%; in [10] it was 3.01%; in [11], 5.77%; in assay [12] it was 12.8%. In addition, the inhibition is 13% in assay [13]; 4.07% in assay [14]; 6.76% in assay [15]; 6.5% in assay [16]; 9.9% in assay [17]; 9.59% in assay [18]. Besides, the inhibition in assay [19] was 6.14%; in assay [20], -4.29%.
In the case of `CCc1nccc2c1nc(-c1nonc1N)n2CC`, the inhibition in assay [1] is -7.41%; in [2], 2.73%; in assay [3], -3.8%; in assay [4], 1.19%; in assay [5] it was 1.5%; in assay [6], -0.18%. Moreover, the inhibition in assay [7] is -3.91%; in assay [8], 8.55%; in assay [9], 9.58%; in assay [10] it was 5.29%; in [11], 7.31%; in [12], 0.14%. The inhibition in assay [13] was 1.26%; in assay [14], -0.52%; in assay [15] it was -4.23%; in assay [16] it was -1.59%; in [17], 3.19%; in assay [18], -0.24%. For the same compound, the inhibition in assay [19] was 2.1%; in [20], -1.31%.
Consider `O=C1Nc2ccccc2/C1=C/Nc1ccc(-n2cncn2)cc1`, for which the inhibition came out at 8.52% in assay [1]; 4.57% in assay [2]; 2.77% in assay [3]; 2.19% in [4]; 2.59% in [5]; 3.17% in [6]. The inhibition in [7] was found to be 9.83%; in [8] it was 9.69%; in assay [9], 12.5%; in assay [10] it was 3.94%; in assay [11], 11.2%; in assay [12], 2.67%. Moreover, the inhibition in assay [13] was 2.63%; in assay [14], 2.75%; in [15] it was 9.98%; in assay [16], 5.38%; in [17], 24.9%; in [18] it was 7.96%. Also, in assay [19], the inhibition came out at 22%.
With `Fc1ccc(-c2nc3n(c2-c2ccncc2)CCS3)cc1`, the inhibition in [1] was 7.66%; in [2], 2.13%; in assay [3], -1.28%; in assay [4], -0.26%; in assay [5], -2.49%; in assay [6], 4.16%. The inhibition worked out at 1.23% in assay [7]; 9.02% in assay [8]; 10% in [9]; 2.18% in assay [10]; 2.81% in assay [11]; 2.58% in [12]. In addition, the inhibition is 2.75% in assay [13]; -4.07% in assay [14]; 1.42% in assay [15]; -0.33% in assay [16]; 1.72% in assay [17]; 2.38% in assay [18]. In addition, the inhibition in assay [19] was 0.09%; in assay [20], -6.29%.
For `COc1cc(Nc2ncc3c(C)nc(-c4cccc(C(F)(F)F)c4)n3n2)cc(OC)c1OC`, the inhibition is 57.1% in [1]; 6.46% in assay [2]; 3.53% in assay [3]; 5.85% in assay [4]; 31.1% in assay [5]; 0.82% in [6]. Further, the inhibition in assay [7] is 3.68%; in assay [8], 5.34%; in assay [9], 8.32%; in [10], 3.27%; in assay [11], 16.6%; in [12], 2.74%. The inhibition in assay [13] worked out at 4.66%; in assay [14], 0.79%; in assay [15], 3.96%; in [16], 1.87%; in assay [17], 10.6%; in [18], 3.25%. Moreover, the results for the inhibition in [19] and in assay [20] were 4.79% and 0.66%, respectively.
Turning to `COc1cc(Nc2ncc3c(C)nc(-c4cccc(Oc5ccccc5)c4)n3n2)cc(OC)c1OC`, the inhibition in assay [1] was determined as 8.52%; in assay [2], 4.24%; in [3] it was 1.21%; in [4] it was 2.59%; in assay [5] it was 2.97%; in [6], 1.99%. The inhibition was -3.48% in assay [7]; 7.04% in [8]; 8.43% in assay [9]; 3.91% in assay [10]; 7.1% in assay [11]; 2.66% in assay [12]. Besides, the inhibition was 3.2% in assay [13]; 2.41% in assay [14]; -0.38% in assay [15]; 0.66% in [16]; 5.14% in assay [17]; 3.25% in assay [18]. The inhibition turned out to be 3.03% in [19] and 1.38% in [20].
For the compound `CN(c1ccc(NC(=O)Nc2c(Cl)cccc2Cl)cc1)c1ccnc(Nc2cccc(CS(C)(=O)=O)c2)n1`, the inhibition in assay [1] is 27.3%; in assay [2], 2.02%; in assay [3], 4.62%; in assay [4], 2.86%; in [5] it was 8.72%; in assay [6] it was 1.88%. Besides, the inhibition in assay [7] stood at 7.2%; in assay [8] it was 11.2%; in assay [9], 17.1%; in assay [10], 51.9%; in assay [11], 77.2%; in assay [12] it was 11.1%. Moreover, the inhibition in [13] is 22.5%; in assay [14] it was 6.14%; in assay [15] it was -0.4%; in assay [16], 3.91%; in [17], 13.4%; in [18] it was 0.14%. Further, the results for the inhibition in assay [19] and in assay [20] were 5.59% and 2.62%, respectively.
